Experiment [1] can be described thus: qHTS drug screen for cell cycle checkpoint inhibitors in PARPi-resistant BRCA-mutant ovarian cancer cell lines. (AID 1963452). As to conditions: PEO1/OlaR viability, CellTiter-Glo luminescence, 96 h; for Z-AUC: stronger effect = lower value. Put shortly:
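PEO1, PEO4 and PEO1/OlaR ovarian cancer cells, 600 per well, exposed 96 h at 37C to a dilution series. Viability read by CellTiter-Glo luminescence, normalized to DMSO and empty wells; activity summarized as Z-AUC.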

A short description of experiment [2]: qHTS for identification of novel therapeutic agents for treatment of microphthalmiaassociated transcription factor (MiT) renal cell carcinoma (RCC) (AID 1963991).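 For z-score: curves scaled with 100% = DMSO viability and 0% = empty wells.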 As to conditions: CellTiter-Glo, 48 h; for Potency: active = Z-AUC below -0.8 in all three lines; for z-score: stronger effect = lower value. Put shortly:
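UOK109/UOK124/UOK145 (TFE3 fusions, three partners); 500 cells/well; MIPE v4.0, 1912 cpds, 11 conc.; 48 h, 37 C; CellTiter-Glo, 15 min RT; lum. Norm.: DMSO 100%, empty 0%.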

[3] abbreviates: measured here: PEO1 parental Z-AUC.
The mark [4] stands for this setting: TFE3-RCC UOK109 viability, measured here: UOK109 Z-AUC.
Setting [5] is: TFE3-RCC viability, measured here: UOK124 Z-AUC.
[6] abbreviates: TFE3-RCC viability, measured here: UOK145 Z-AUC.

Inconclusive results are not listed. Calls of active or inactive are those of the source. Calls come from the whole dose curve. Starred links: 1 amine or outer side, 2 acyl side, 3 side chain; linkers in the order of their positions; H or OH if unused. Positions of bridges follow the written chain, without caps; N, C: chain ends. Non-standard residues stand in square brackets, D forms with d. Residues, ends and D or L forms follow the SMILES beside them. Chains are numbered I, II in the order given. *: point of attachment. Actinocin(9to1) = Cc1c2oc3c(C)ccc(C(=O)[*:1])c3nc-2c(C(=O)[*:2])c(N)c1=O; NMeV = CN[CH](C(=O)O)C(C)C; Nva = CCC[C@H](N)C(=O)O; Cbz = O=C(OCc1ccccc1)*; Sar = CNCC(=O)O
Potency is the fitted concentration of half-maximal effect.

`COc1ccc(S(=O)(=O)Nc2cccnc2Nc2ccc(O)cc2)cc1`: the results for the Potency in experiment [1] and in experiment [2] (TFE3-RCC UOK109 viability) were 1.38 µM (active) and 0.132 µM (active), respectively. In addition, the results for the Z-AUC in experiment [1] (setting [3]) and in experiment [1] (measured here: PEO4 Z-AUC) were -1.73 and -1.84, respectively. Moreover, the z-score in experiment [2] (setting [4]) is -0.858; in experiment [2] (setting [5]) it was -1.8; in experiment [2] (setting [6]), -1.74.
Take `C=C(C)[C@@H]1CC[C@]2(C)CC[C@]3(C)[C@H](CC[C@@H]4[C@@]5(C)CC[C@H](O)C(C)(C)[C@H]5CC[C@]43C)[C@@H]12`: the results for the Z-AUC in experiment [1], in experiment [1] (setting [3]) and in experiment [1] (measured here: PEO4 Z-AUC) were 1.12 (inactive), 0.74 and 1.16, respectively. In addition, the z-score in experiment [2] (setting [4]) worked out at 1.03; in experiment [2] (setting [5]) it was 0.631; in experiment [2] (setting [6]), 0.295.
Turning to `CS(=O)(=O)N1CCc2c(-c3cnc(N)nc3)nc(N3CCOCC3)nc21`, the Z-AUC in experiment [1] is -0.521 (inactive); in experiment [1] (setting [3]), -0.562; in experiment [1] (measured here: PEO4 Z-AUC), 0.0155. Besides, in experiment [2] (TFE3-RCC UOK109 viability), the Potency was 0.0935 µM (active). For the same molecule, the z-score in experiment [2] (setting [4]) is -2.02; in experiment [2] (setting [5]), -1.41; in experiment [2] (setting [6]) it was -1.55.
For the molecule `CCCCC(=O)O[C@]1(C(=O)CO)[C@@H](C)C[C@H]2[C@@H]3CCC4=CC(=O)C=C[C@]4(C)[C@@]3(F)[C@@H](O)C[C@@]21C`, the Z-AUC was -0.479 (inactive) in experiment [1], 0.863 in experiment [1] (setting [3]) and 0.108 in experiment [1] (measured here: PEO4 Z-AUC). Further, the z-score in experiment [2] (setting [4]) was -0.136; in experiment [2] (setting [5]) it was 0.0594; in experiment [2] (setting [6]) it was 0.664.
As to `Cc1cncc2cccc(S(=O)(=O)N3CCCN(C(=O)CN)C[C@@H]3C)c12`, the Z-AUC in experiment [1] is -0.369 (inactive); in experiment [1] (setting [3]), -0.0744; in experiment [1] (measured here: PEO4 Z-AUC), -0.172. The z-score is 1.38 in experiment [2] (setting [4]), 0.196 in experiment [2] (setting [5]) and 0.7 in experiment [2] (setting [6]).
With `CCCCCCCN(CC)CCCC(O)c1ccc(NS(C)(=O)=O)cc1` (configuration not stated), the Z-AUC in experiment [1] is 1.02 (inactive); in experiment [1] (setting [3]), 0.764; in experiment [1] (measured here: PEO4 Z-AUC), 1.03. The z-score in experiment [2] (setting [4]) was 0.349; in experiment [2] (setting [5]) it was -0.246; in experiment [2] (setting [6]), 0.649.
For `C#CCC(Cc1cnc2nc(N)nc(N)c2n1)c1ccc(C(=O)N[C@@H](CCC(=O)O)C(=O)O)cc1` (some centres not stated), the Potency in experiment [1] was 0.0078 µM (active); in experiment [2] (TFE3-RCC UOK109 viability) it was 0.132 µM (active). Further, the Z-AUC in experiment [1] (setting [3]) was -2.32; in experiment [1] (measured here: PEO4 Z-AUC) it was -1.96. Also, the figures for the z-score in experiment [2] (setting [4]), in experiment [2] (setting [5]) and in experiment [2] (setting [6]) were -1.2, -2.51 and -2.95, respectively.
Consider `Cc1c2oc3c(C)ccc(C(=O)NC4C(=O)NC(C(C)C)C(=O)N5CCCC5C(=O)N(C)CC(=O)N(C)C(C(C)C)C(=O)OC4C)c3nc-2c(C(=O)NC2C(=O)NC(C(C)C)C(=O)N3CCCC3C(=O)N(C)CC(=O)N(C)C(C(C)C)C(=O)OC2C)c(N)c1=O` (configuration not stated) (I: TVP[Sar][NMeV] / II: TVP[Sar][NMeV]; ester I:1-I:C, II:1-II:C; linker I:N-II:N via Actinocin(9to1); configuration not given here), for which the results for the Z-AUC in experiment [1], in experiment [1] (setting [3]) and in experiment [1] (measured here: PEO4 Z-AUC) were -0.322 (inactive), -0.674 and -0.27, respectively. Moreover, the z-score is -4.2 in experiment [2] (setting [4]), -4.25 in experiment [2] (setting [5]) and -3.66 in experiment [2] (setting [6]).
In the case of `CCCCCCCCCCCCc1ccc(S(=O)(=O)Nc2nncs2)cc1`, the results for the Z-AUC in experiment [1], in experiment [1] (setting [3]) and in experiment [1] (measured here: PEO4 Z-AUC) were -0.392 (inactive), 0.179 and 0.202, respectively. For the same molecule, the figures for the z-score in experiment [2] (setting [4]), in experiment [2] (setting [5]) and in experiment [2] (setting [6]) were 1.37, 2.17 and 1.03, respectively.
For `Nc1cccc2c1C(=O)N(C1CCC(=O)NC1=O)C2=O` (configuration not stated), the figures for the Z-AUC in experiment [1], in experiment [1] (setting [3]) and in experiment [1] (measured here: PEO4 Z-AUC) were -0.524 (inactive), -0.0375 and -0.357, respectively. Moreover, the z-score was 0.502 in experiment [2] (setting [4]), 0.0802 in experiment [2] (setting [5]) and -0.491 in experiment [2] (setting [6]).
For `OC[C@H]1OC(O)C[C@@H](O)[C@H]1O` (some centres not stated), the Z-AUC in experiment [1] is -0.67 (inactive); in experiment [1] (setting [3]), -0.645; in experiment [1] (measured here: PEO4 Z-AUC), -0.88. Further, the z-score was 1.34 in experiment [2] (setting [4]), 0.406 in experiment [2] (setting [5]) and -0.0329 in experiment [2] (setting [6]).
As to `C=CC(=O)Nc1ccc2ncnc(Nc3ccc(OCc4cccc(F)c4)c(Cl)c3)c2c1`, the Z-AUC was -0.749 (inactive) in experiment [1], -1.48 in experiment [1] (setting [3]) and -1.57 in experiment [1] (measured here: PEO4 Z-AUC). Besides, the Potency in experiment [2] (TFE3-RCC UOK109 viability) is 0.59 µM (active). Also, the z-score in experiment [2] (setting [4]) is -2.47; in experiment [2] (setting [5]), -3.02; in experiment [2] (setting [6]), -1.72.
As for `C[C@@H]1[C@H](C)CC[C@]2(C(=O)O)CC[C@]3(C)C(=CC[C@@H]4[C@@]5(C)C[C@@H](O)[C@H](O)[C@@](C)(CO)[C@H]5CC[C@]43C)[C@@H]12`, the z-score in experiment [2] (setting [4]) is 0.114; in experiment [2] (setting [5]), 0.271; in experiment [2] (setting [6]), 0.0304.
`Cn1cc(CNCC2CCN(c3ncc(C(=O)NO)cn3)CC2)c2ccccc21`: the Potency in experiment [1] is 0.195 µM (active); in experiment [2] (TFE3-RCC UOK109 viability), 0.166 µM (active). The figures for the Z-AUC in experiment [1] (setting [3]) and in experiment [1] (measured here: PEO4 Z-AUC) were -1.95 and -1.89, respectively. The z-score in experiment [2] (setting [4]) is -1.71; in experiment [2] (setting [5]), -4.28; in experiment [2] (setting [6]), -1.68.
With `C[N+]1(C)[C@@H]2C[C@@H](OC(=O)C(O)(c3cccs3)c3cccs3)C[C@H]1[C@@H]1O[C@@H]12`, the z-score in experiment [2] (setting [4]) stood at 0.526; in experiment [2] (setting [5]), 0.59; in experiment [2] (setting [6]), 0.677.
The corresponding values for `CC(=O)OCC(=O)[C@@]1(O)CC[C@H]2[C@@H]3CCC4=CC(=O)CC[C@]4(C)[C@@H]3C(=O)C[C@@]21C` are -0.147, 0.413 and 0.581.
For `CC(C)(C)[C@H](NC(=O)c1ccc(N)c(Cl)c1)C(=O)N1CCC[C@@H]1C(=O)N[C@H](C#N)CC(=O)O`, the z-score in experiment [2] (setting [4]) was found to be 1.53; in experiment [2] (setting [5]), 2.68; in experiment [2] (setting [6]) it was 2.13.
The corresponding values for `COC1=C(OC)C(=O)C(CC=C(C)CCC=C(C)CCC=C(C)CCC=C(C)CCC=C(C)CCC=C(C)CCC=C(C)CCC=C(C)CCC=C(C)CCC=C(C)C)=C(C)C1=O` are 0.576, 0.211 and 0.661.
For `CC(=O)N[C@H]1[C@@H]([C@H](O)[C@H](O)CO)OC(C(=O)O)=C[C@@H]1N=C(N)N` the same measures were 0.312, 0.639 and 0.195.
`NC[C@H]1O[C@H](O[C@H]2[C@@H](O)[C@@H](O[C@H]3O[C@H](CO)[C@@H](O)[C@H](N)[C@@H]3O)[C@H](N)C[C@@H]2N)[C@H](N)C[C@H]1O`: the z-score turned out to be 2.03 in experiment [2] (setting [4]), 0.18 in experiment [2] (setting [5]) and 1.86 in experiment [2] (setting [6]).
The corresponding values for `CN1[C@H]2CC(OC(=O)[C@@H](CO)c3ccccc3)C[C@H]1[C@H]1O[C@H]12` (some centres not stated) are 0.573, 0.895 and 0.977.
Consider `Cc1cc(Nc2ncc3c(n2)N(C)C(=O)N(c2cc(NC(=O)c4cccc(C(F)(F)F)c4)ccc2C)C3)n(C)n1`, for which the Z-AUC in experiment [1] was -1.62 (inactive); in experiment [1] (setting [3]), -1.69; in experiment [1] (measured here: PEO4 Z-AUC) it was -1.33. The Potency in experiment [2] (TFE3-RCC UOK109 viability) was 0.264 µM (active). Besides, the results for the z-score in experiment [2] (setting [4]), in experiment [2] (setting [5]) and in experiment [2] (setting [6]) were -1.56, -1.08 and -2.15, respectively.
As for `CCC[C@@H](C=O)NC(=O)[C@H](CC(C)C)NC(=O)[C@H](CC(C)C)NC(=O)OCc1ccccc1` (Cbz-Leu-Leu-[Nva]-aldehyde), the Z-AUC in experiment [1] is -1.63 (inactive); in experiment [1] (setting [3]), -1.42; in experiment [1] (measured here: PEO4 Z-AUC) it was -1.86. The Potency in experiment [2] (TFE3-RCC UOK109 viability) was 4.18 µM (active). The results for the z-score in experiment [2] (setting [4]), in experiment [2] (setting [5]) and in experiment [2] (setting [6]) were -1.03, -2.77 and -1.34, respectively.
`CC(C)OC(=O)[C@H](C)N[P@](=O)(OC[C@H]1O[C@@H](n2ccc(=O)[nH]c2=O)[C@](C)(F)[C@H]1O)Oc1ccccc1`: the figures for the z-score in experiment [2] (setting [4]), in experiment [2] (setting [5]) and in experiment [2] (setting [6]) were 0.488, 1.3 and 0.519, respectively.
The corresponding values for `CC[C@H](CC[C@@H](C)[C@H]1CC[C@H]2[C@@H]3CC=C4C[C@@H](O)CC[C@]4(C)[C@@H]3CC[C@]12C)C(C)C` are 0.368, 0.916 and 0.197.

The values above are taken from PubChem BioAssay (NCATS).
